Compounds with a hit are over-represented: about 18% of the library has one in this group of screens.
TDP1 inh – TDP1 (human) enzyme inhibition | Potency, µM (highest dose often 130 µM), for inactives: top-dose activity change, negative = inhibition, usual class: inhibitors | hit rate 0.28% among 350,000 | recombinant TDP1, AlphaScreen DNA substrate cleavage | Q9NUW8 | AID 485290; note: nearly all actives have a fitted effect of over 40% in size
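Here, a 5' biotin and 3' phosphotyrosine-FITC DNA oligonucleotide reports Tdp1 activity: intact substrate bridges AlphaScreen beads, while cleavage leaves a 3' phosphate and drops signal. All incubations at room temperature.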
VDR inh – inhibitors of human vitamin D receptor | hit rate 0.93% among 400,000 | Potency, µM, without a hit: max response, negative = inhibition, most hits filed as inhibitors | VDR-SRC2-3 peptide fluorescence polarization, 2 h
Target sequence (P11473 whole entry, looked up): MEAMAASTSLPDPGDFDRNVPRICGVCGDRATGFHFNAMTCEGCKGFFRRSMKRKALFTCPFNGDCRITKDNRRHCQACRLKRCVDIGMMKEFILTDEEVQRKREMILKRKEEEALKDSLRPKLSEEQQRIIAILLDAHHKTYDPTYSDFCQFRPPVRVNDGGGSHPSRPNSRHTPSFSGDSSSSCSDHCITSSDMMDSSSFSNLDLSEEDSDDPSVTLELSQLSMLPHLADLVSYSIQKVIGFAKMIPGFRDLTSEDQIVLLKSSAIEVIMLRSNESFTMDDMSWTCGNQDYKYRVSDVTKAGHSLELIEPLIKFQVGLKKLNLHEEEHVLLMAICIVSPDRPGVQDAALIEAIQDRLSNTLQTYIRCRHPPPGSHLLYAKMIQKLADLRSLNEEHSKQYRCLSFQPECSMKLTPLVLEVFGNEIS
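VDR–SRC2-3 interaction, FP format. Cmpds 23 nl via pintool, brief spin, 2 h ambient incubation.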
DT40 TDP1 no CPT – qHTS for Inhibitors of human tyrosyl-DNA phosphodiesterase 1 (TDP1): qHTS in cells in absence of CPT. DT40 Tdp1-/- hTDP1 cells, no CPT, ATP luminescence, 48 h. Potency, µM (top dose mostly 46.2 µM), for inactives: top-dose activity change, negative = growth inhibition, actives largely listed as inhibitors. hit rate 15% among 420,000; note: nearly all actives have a fitted effect of over 55% in size
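Compound effects on proliferation are scored in DT40 Tdp1-/-;hTDP1 cells in the absence of CPT. ATP levels (CellTiter-Glo luminescence) are recorded after a ≥48 hr, 37 °C incubation.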
DT40 TDP1 CPT – growth inhibition of DT40 Tdp1-/-;hTDP1 cells with camptothecin (screen for TDP1 inhibitors) | chicken DT40 Tdp1-/-;hTDP1 cells + 20 nM CPT, ATP luminescence, 48 h | hit rate 12% among 420,000 | Potency, µM (series often up to 46.2 µM), inactives show at the top dose activity change, negative = growth inhibition, hits mostly inhibitors; note: nearly all actives have a fitted effect of over 55% in size
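Chicken DT40 Tdp1-/- cells stably complemented with human TDP1 were seeded at 400 cells/well in medium containing 20 nM camptothecin, exposed to pin-transferred compounds, and grown at 37 °C for at least 48 hr. Viability was read as ATP luminescence.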
PLK1 PBD block – PLK1 (human) polo-box domain binding inhibition; P53350; hit rate 2.8% among 360,000; Plk1 PBD binding of FITC phosphopeptide, fluorescence polarization; Potency, µM, without a hit: max response, negative = inhibition, most hits filed as inhibitors; note: series mostly up to about 57 µM; nearly all actives have a fitted effect of over 65% in size
KAT2A inh – blocks human GCN5L2 histone acetyltransferase; Q92830; GCN5L2 HAT assay, ThioGlo1 CoA-SH fluorescence; Potency, µM (series often up to 58.9 µM), without a hit: top-dose activity change, negative = inhibition, actives largely listed as inhibitors; hit rate 0.21% among 390,000; AID 504327
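Enzyme at 20nM final was mixed with library compounds for 15 min at room temperature. Peptide H3(1-25) at 75uM, acetyl-CoA at 70uM and ThioGlo1 at 50uM were then added. Plates were read immediately and after 20 min (Ex340nm/Em540nm).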
Active calls of the source: *; ? = inconclusive; nt = not tested or not shown; [ ] = another dose, or the depositor's remark. Calls come from the whole dose curve; as a rule, active = well fitted curve in the direction sought with a large enough effect; inconclusive = small, poorly fitted or top-dose-only effect, or another doubt; inactive = no such curve, though single readings can be large; an effect the other way counts as inactive or inconclusive. % is set by controls: 0 for no effect and ±100 for the full control effect; potency is the fitted concentration of half-maximal effect.

SMILES | TDP1 inh | VDR inh | DT40 TDP1 no CPT | DT40 TDP1 CPT | PLK1 PBD block | KAT2A inh
CCOC(=O)C1(CCCc2ccccc2)CCN(C(=O)COC)CC1 | 3% | 0% | -5% | ? | 1% | 1%
COc1ccc(Nc2ccc3cc(S(=O)(=O)N4CCCC4)ccc3n2)cc1Cl | 3% | 5% | 21µM* | 21µM* | nt | 37%
CC(C)Oc1ccc(CNC(=O)c2cccc(NC(=O)c3nsc4ccccc34)c2)cc1 | 3% | 8% | 9.2µM* | 4.6µM* | nt | -18%
O=C(COC(=O)c1c2c(nc3ccccc13)CCCC2)c1cccs1 | 4% | 2% | ? | 29µM* | -6% | -25%
Cc1ccc(NC(=O)NC2CCCCC2)c(C)c1 | 4% | -18% | 1.2µM* | 1µM* | -2% | 0%
O=C1CCC(C(=O)N2CCN(c3ccccc3)CC2)CN1Cc1ccc(Cl)cc1 (stereo unspecified) | nt | nt | ? | ? | 6% | nt
COc1cc(/C=N/Nc2ccc(F)cc2F)cc(OC)c1O | 8% | -23% | 5.8µM* | 2.3µM* | 27µM* | -5%
Cc1ccc(/C=N/NC(=O)c2cc(C)oc2C)cc1 | 7% | -3% | 16µM* | 23µM* | -6% | -10%
Cc1cccn2c(=O)nc(SCC(=O)NCc3ccc4c(c3)OCO4)nc12 | nt | -5% | -1% | 15% | -1% | ?
CC1(C)Cc2c(ccc3ccccc23)/C(=C/C(=O)N2CCCCC2)N1 | 8% | 7% | 15µM* | 16µM* | -12% | 0%
O=C1[C@H]2[C@H](C=CC[C@H]2C(=O)N2CCN(c3ccccc3)CC2)CCN1Cc1ccc(Cl)c(Cl)c1 | nt | -14% | 18µM* | 16µM* | -14% | nt
N#Cc1c(C(F)(F)F)cc(-c2ccccc2)nc1SCC(=O)Nc1sc2c(c1C#N)CCC2 | -2% | -4% | 10µM* | 13µM* | 30µM* | -7%
CC(=O)NC(c1ccccc1)c1nc(-c2cccs2)cs1 (stereo unspecified) | nt | nt | ? | -20% | -4% | nt
CC(=O)c1ccc(N2CCN(c3ccc(S(=O)(=O)NCCCN(C)C)cc3[N+](=O)[O-])CC2)cc1 | 5% | -11% | 23µM* | 23µM* | 0% | -19%
O=C(CN1C(=O)C2(SCC(=O)N2c2cccc(Cl)c2)c2ccccc21)NCCc1ccccc1 (stereo unspecified) | 0% | 0% | ? | ? | nt | -1%
O=C(NCCN1CCN(Cc2ccccc2)CC1)C1c2ccccc2C(=O)N2CCc3ccccc3C12 (stereo unspecified) | 1% | -3% | -17% | -30% | -5% | -4%
Oc1c(Cl)cc(Cl)c2c1NCCC2 | 9% | 32µM* | 10µM* | 6.5µM* | 4.7µM* | -4%
Cn1c(=O)c2[nH]c(COc3ccccc3)nc2n(C)c1=O | nt | 11% | ? | -8% | 0% | nt
Cc1onc(-c2c(F)cccc2Cl)c1C(=O)Nc1cc2cc([N+](=O)[O-])ccc2oc1=O | nt | nt | 2% | -17% | 4% | nt
CN(C(=O)CSc1nc2ccc(NC(=O)CCc3ccccc3)cc2s1)c1ccccc1 | 6% | 1% | 15µM* | 18µM* | nt | -13%
Cc1cccc(C(=O)Nc2nnc(SCc3cc(=O)n4cccc(C)c4n3)s2)c1 | 5% | -3% | 2% | 6% | nt | 2%
CC1=C(C(=O)O)N2C(=O)C(NC(=O)c3ccccc3Cl)C2SC1 (stereo unspecified) | nt | -4% | 0% | 5% | ? | 0%
Cc1ccccc1-c1cc2c(c(OC3CCOC3)c1)OCCN(C(=O)Cn1cccn1)C2 (stereo unspecified) | nt | nt | -18% | 0% | nt | nt
CCOc1ccc(C(=O)CCC(=O)Nc2ccc(C)c(S(=O)(=O)N3CCCCC3)c2)cc1 | -2% | -16% | 16µM* | -15% | -7% | -9%
CCS(=O)(=O)N1CCc2cc(C(=O)N3CCN(c4ccc(OC)cc4)CC3)ccc21 | 11% | 2% | ? | ? | nt | -6%
SMILES | TDP1 inh | VDR inh | DT40 TDP1 no CPT | DT40 TDP1 CPT | PLK1 PBD block | KAT2A inh
CCCCCNC(=O)C(C1CC1)n1c(=O)c(-c2ccccc2)nc2ccccc21 (stereo unspecified) | nt | nt | ? | ? | -7% | nt
O=C(COc1ccc(Cl)cc1)N(Cc1ccco1)c1ccccn1 | 5% | 17% | -29% | -14% | nt | -10%
O=[N+]([O-])c1ccc(N/N=C/c2sc(N3CCOCC3)nc2-c2ccccc2)c(S(=O)(=O)Nc2ccc(Cl)cc2)c1 | 11% | -3% | 1µM* | 1.6µM* | 16% | -1%
COc1cccc(NC(=O)N2CCCC2C(=O)NCc2ccccc2F)c1 (stereo unspecified) | 5% | -8% | -3% | 4% | 2% | 1%
O=C(c1ccc(F)cc1)C1CCN(C(=S)Nc2ccc(F)cc2)CC1 | nt | -22% | 15µM* | ? | 4% | -2%
NC(c1csc(Nc2cnccn2)n1)C1CCCCC1 (stereo unspecified) | nt | nt | -86% | 23µM* | -2% | nt
CCCCn1c(-c2cccc(F)c2)nc2c1c(=O)[nH]c(=O)n2CC(C)C | 4%[0.0935 µM] | 19% | ? | -28% | -6% | -1%
CCOc1cc(C)c(S(=O)(=O)Nc2ccc3cn[nH]c3c2)cc1C | 4% | 0% | 10µM* | 18µM* | -3% | 41%
CN(C)C(=O)CCc1ccc2c3c([nH]c2c1)[C@]1(C)[C@@H](C(=O)N2CCOCC2)C[C@H](CC(=O)NCC24CC5CC(CC(C5)C2)C4)C(=O)N1CC3 | 1%[56.1 µM] | 11% | ? | 15µM* | -13% | 0%
O=C(C1CCC1)N1CCN(c2ccc(Cl)cc2)CC1 | 3% | 0% | ? | -7% | -4% | 1%
CC(=O)NNc1cc(C)nc(N)n1 | nt | -9% | 5% | 3% | 2% | 4%
O=C1c2ccccc2C(=O)N1c1ccc2ncccc2c1 | -14% | -10% | -1% | 0% | nt | nt
CC(C(=O)Nc1ccc(C(N)=O)cc1)N1C(=O)c2ccccc2S1(=O)=O (stereo unspecified) | -5% | -11% | 16% | 10% | -4% | -1%
CC(C)c1ccc(C2CC(=O)Nc3cc4c(cc32)OCCO4)cc1 (stereo unspecified) | -4%[12.3 µM] | -6% | 29µM* | ? | nt | 1%
CCOc1ccc(/C=C/c2nc(C#N)c(NC(C)c3ccccc3)o2)cc1 (stereo unspecified) | -2% | -1% | 12µM* | 13µM* | nt | 0%
O=C(C[n+]1cccc(Cl)c1)c1ccc(F)cc1 | nt | nt | -18% | -2% | nt | nt
CC(=O)N1c2ccc(S(=O)(=O)N3CCCCC3)cc2CC1C(=O)NCc1ccccc1C (stereo unspecified) | 4% | 15% | -1% | -9% | -12% | ?
